Results filed as inconclusive are left out. Values without a mark were called inactive. Activity calls are given as the source filed them. Calls come from the whole dose curve; as a rule, active = well fitted curve in the direction sought with a large enough effect; inconclusive = small, poorly fitted or top-dose-only effect, or another doubt; inactive = no such curve, though single readings can be large or run the other way.
Assay: qHTS Assay for Rab9 Promoter Activators: Hit Validation Using Renilla Luciferase Read-Out; for activation (negative = inhibition): % of control where 0% means no effect
Conditions: Huh7 NPC1 promoter Renilla luciferase reporter, 24 h; series mostly up to 76.9 µM; activation (negative = inhibition): at the top concentration
Procedure, shortened: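 Huh7 cells stably carrying NPC promoter-luciferase, 1,500 cells/well, exposed to compound for 24 h at 37 deg C. Luminescence read 10 min after […] addition; validation of firefly-read primary hits.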
Potency is the fitted concentration of half-maximal effect.

In order of falling “activation (negative = inhibition)” value:
1. COc1ccc(/C=C\c2onc(C)c2S(=O)(=O)N2CCC(C(=O)NCCC(C)C)CC2)cc1  9.81%
2. CCC(C)(C)NC(=O)C(c1ccc(OC)cc1)N(Cc1cccs1)C(=O)CCC(=O)Nc1cc(C)on1 (configuration not stated)  4.13%
3. O=C(CCCN1C(=O)C(c2ccccc2)Oc2cccnc21)Nc1ccccc1Cl (configuration not stated)  3.99%
4. Cc1ccccc1NC(=O)Cc1nc(COC(=O)CC(C)c2ccccc2)cs1 (configuration not stated)  2.23%
5. COc1ccc(C(c2nnnn2CCc2ccccc2)N2CCN(C3CCCC3)CC2)cc1 (configuration not stated)  0.128%
6. C=CCn1c(C)nnc1SCC(=O)Nc1nccs1  -1.57%
7. O=C(CCNC(=O)c1ccc(Br)o1)NCc1ccc(Cl)cc1  -2.1%
8. CCCOP(=O)(c1ccc(N(C)C)cc1)C(O)c1cccnc1 (configuration not stated)  -3.35%
9. CCCOC(=O)Cn1cnc2scc(-c3ccc(OC)cc3)c2c1=O  -4.52%
10. CC(C)C1(CCNC(=O)c2cccs2)CCOC(C)(C)C1 (configuration not stated)  -5.65%
11. COc1ccc(NC(=O)CCCN2C(=O)C(c3ccccc3)Oc3cccnc32)cc1OC (configuration not stated)  -6%
12. CCN(CC(=O)N(CC(C)C)c1c(N)n(CC(C)C)c(=O)[nH]c1=O)Cc1nc2ccccc2c(=O)[nH]1  -6.08%
13. CCCNC(=O)C1CCN(S(=O)(=O)c2ccc3[nH]c(=O)ccc3c2)CC1  -9.86%
14. CCCCn1c(CCNC(=O)c2cccs2)nc2ccccc21  -13.5%
15. Cc1ccc2nc(NC(=O)CCn3cccc3)sc2c1  -34.5%
16. CC(C)(C)NC(=S)NNC(=O)c1ccc2ncccc2c1  -57.9%

In the case of `Cc1ccc(S(=O)(=O)/N=C(/Nc2ccccn2)c2ccc(Cl)cc2)cc1`, the Potency is reported as 20.7 µM (active).

From PubChem BioAssay AID624117 (National Center for Advancing Translational Sciences (NCATS), 2012)
